According to PubChem BioAssay (NCI):
The panel holds about 83,000 compounds, 20% with a hit somewhere; the sample as a whole holds those more often.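 Results are percent growth after 48 hours of single-concentration exposure. 100 means growth as in untreated cells, lower positive values show inhibition; negative values down to -100 show cell death.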 Values without a mark were called inactive. The source made the active and inactive calls. The calls were made as follows: active = growth percent below 10; inactive = the rest.

Legend:
Experiment in all cases: NCI-60 one-dose screen, 48 h (100 = growth as untreated, 0 = no growth, -100 = all killed)
[1] = tested on: NCI-H226 lung; details: 10 µM
[2] = tested on: NCI-H322M lung; details: 10 µM
[3] = tested on: HOP-62 NSCLC; details: 10 µM
[4] = tested on: NCI-H460 lung; details: 10 µM
[5] = tested on: A549/ATCC NSCLC; details: 10 µM
[6] = tested on: COLO 205 colon; details: 10 µM
[7] = tested on: DU-145 prostate; details: 10 µM
[8] = tested on: K-562 leukemia; details: 10 µM
[9] = tested on: SF-539 CNS; details: 10 µM
[10] = tested on: M14 melanoma; details: 10 µM
[11] = tested on: HCT-15 colon; details: 10 µM
[12] = tested on: HT29 colon; details: 10 µM
[13] = tested on: SNB-75 CNS; details: 10 µM
[14] = tested on: U251 CNS; details: 10 µM
[15] = tested on: LOX IMVI melanoma; details: 10 µM
[16] = tested on: MOLT-4 leukemia; details: 10 µM
[17] = tested on: SR leukemia; details: 10 µM
[18] = tested on: RPMI-8226 leukemia; details: 10 µM
[19] = tested on: SK-OV-3 ovarian; details: 10 µM
[20] = tested on: MDA-MB-468 breast; details: 10 µM unless noted

COc1ccc(Cc2nn(CC(=O)N/N=C/c3ccc([N+](=O)[O-])cc3)c(=O)c3c(C)noc23)cc1
growth [1]: 70.6%
growth [2]: 78.6%
growth [3]: 39.6%
growth [4]: 16.6%
growth [5]: 22.5%
growth [6]: 82.9%
growth [7]: 88.4%
growth [8]: 88.4%
growth [9]: 34%
growth [10]: 70.1%
growth [11]: 83.7%
growth [12]: 96.2%
growth [13]: 99.8%
growth [14]: 24.4%
growth [15]: 26.4%
growth [16]: 90.2%
growth [17]: 93.2%
growth [18]: 81.5%
growth [19]: 103%
growth [20]: 53.1%

CC1[C@H]2[C@H](C[C@H]3[C@@H]4CC=C5c6sc(Nc7cccc(Cl)n7)nc6CC[C@]5(C)[C@H]4CC[C@@]32C)O[C@]12CC[C@@H](C)CO2 (stereo not given in full)
growth [1]: 81.5%
growth [2]: 102%
growth [3]: 116%
growth [4]: 85.7%
growth [5]: 96.1%
growth [6]: 70.2%
growth [7]: 99.1%
growth [8]: 54.5%
growth [9]: 110%
growth [10]: 77.4%
growth [11]: 73.9%
growth [12]: 100%
growth [13]: 127%
growth [14]: 92.2%
growth [15]: 79.6%
growth [16]: 79.8%
growth [17]: 65.3%
growth [18]: 56.5%
growth [19]: 108%
growth [20]: 93.6%

COc1ccc2[nH]cc(-c3nc(N)nnc3-c3cn(C)c4ncc(Br)cc34)c2c1
growth [1]: 8.48% (active)
growth [2]: 35%
growth [3]: 26.5%
growth [4]: 1.08% (active)
growth [5]: 17.7%
growth [6]: -73.9% (active)
growth [7]: 11.1%
growth [8]: 3% (active)
growth [9]: -3.25% (active)
growth [10]: 6.91% (active)
growth [11]: 12.3%
growth [12]: -27.1% (active)
growth [13]: 23.4%
growth [14]: 5.39% (active)
growth [15]: 20%
growth [16]: 2.27% (active)
growth [17]: 3% (active)
growth [18]: -16% (active)
growth [19]: 10.7%
growth [20]: -8.06% (active)
